Results reported in PubChem BioAssay (NCATS).
Inconclusive results are not listed. Where a call stands in place of a potency, no number is given. Active and inactive are the calls of the source. The call rests on the fitted dose curve; in most records, active means well fitted curve in the direction sought with a large enough effect; inconclusive means small, poorly fitted or top-dose-only effect, or another doubt; inactive means no such curve, though single readings can be large; an effect the other way counts as inactive or inconclusive.

Key:
[1] = biological target: Ubiquitin carboxyl-terminal hydrolase 1 (Homo sapiens) (UniProt O94782); assay: Inhibitors of USP1/UAF1: Pilot qHTS (AID 504865); further: nearly all actives have a fitted effect of over 35% in size; further: potency means the concentration at half of the fitted maximal effect
Method in brief: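 In 50mM HEPES pH 7.8 containing 0.5mM EDTA, 1mM TCEP, 0.1 mg/ml BSA and 0.01% Tween-20, 1nM USP1/UAF1 is exposed to compound for 15 min, then Ub-Rho (150nM final) is added and fluorescence is read over time.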

[2] = qHTS for Inhibitors of ATXN expression: Validation of Cytotoxic Assay (AID 588349); further: potency means the concentration at half of the fitted maximal effect
Method in brief: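 Cytotoxicity counter-screen: HEK293 cells exposed to compound titrations, 72 hr, 37 degrees C. Read-out is intracellular ATP (CellTiter Glo luminescence) as a viability measure.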

[3] = qHTS for Inhibitors of ATXN expression: Validation (AID 588378); further: series mostly up to about 57 µM; nearly all actives have a fitted effect of over 75% in size
Method in brief: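 Compounds were pinned onto attached HEK293 cells carrying an ATXN2-firefly luciferase construct and incubated 24 hrs at 37 degrees C. Each well then received a fluorescent viability reagent followed by luciferase substrate for end-point luminescence.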

Chain of Ubiquitin carboxyl-terminal hydrolase 1 (Homo sapiens) (O94782 whole entry, looked up): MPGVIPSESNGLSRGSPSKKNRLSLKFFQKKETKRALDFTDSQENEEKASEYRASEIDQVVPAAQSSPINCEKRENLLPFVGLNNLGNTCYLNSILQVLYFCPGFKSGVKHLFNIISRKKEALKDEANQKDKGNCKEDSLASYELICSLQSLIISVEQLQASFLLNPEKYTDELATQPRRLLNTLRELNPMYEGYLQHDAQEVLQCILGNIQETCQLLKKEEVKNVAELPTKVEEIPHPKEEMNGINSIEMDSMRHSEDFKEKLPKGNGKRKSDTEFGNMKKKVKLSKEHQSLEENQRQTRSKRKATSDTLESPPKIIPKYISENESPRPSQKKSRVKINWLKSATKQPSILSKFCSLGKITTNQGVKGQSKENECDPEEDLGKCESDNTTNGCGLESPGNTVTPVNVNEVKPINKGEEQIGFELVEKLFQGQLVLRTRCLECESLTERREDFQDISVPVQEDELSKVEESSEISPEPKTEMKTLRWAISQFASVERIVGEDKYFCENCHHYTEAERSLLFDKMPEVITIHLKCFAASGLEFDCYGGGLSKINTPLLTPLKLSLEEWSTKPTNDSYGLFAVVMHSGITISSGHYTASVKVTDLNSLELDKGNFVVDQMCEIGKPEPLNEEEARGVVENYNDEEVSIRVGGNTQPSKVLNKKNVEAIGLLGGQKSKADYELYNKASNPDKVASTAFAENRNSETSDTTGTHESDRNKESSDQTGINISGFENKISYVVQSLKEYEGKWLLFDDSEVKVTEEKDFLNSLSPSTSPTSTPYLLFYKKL

Compound | Potency [1] | Potency [2] | outcome [3]
CCCc1nc2c(C)cc(-c3nc4ccccc4n3C)cc2n1Cc1ccc(-c2ccccc2C(=O)O)cc1 | 50.1 µM (active) |  | 
CCC(C)N(C)C(=O)c1cc2ccccc2c(-c2ccccc2Cl)n1 (stereo not given) | inactive | inactive | inactive
Cc1cn[nH]c1 | inactive | inactive | inactive
CCCc1nn(C)c2c(=O)[nH]c(-c3cc(S(=O)(=O)N4CCN(C)CC4)ccc3OCC)nc12 | inactive |  | 
CC(c1cc2ccccc2s1)N(O)C(N)=O (stereo not given) | inactive |  | 
N[C@@H]1CONC1=O | inactive | inactive | inactive
CC(C)(C)NCC(O)c1ccc(O)c(CO)c1 (stereo not given) | inactive | inactive | inactive
O=C(Nc1nc2ccccc2n1CCN1CCOCC1)c1cccc([N+](=O)[O-])c1 | inactive | inactive | inactive
CC(C)NCC(O)COc1ccc(COCCOC(C)C)cc1 (stereo not given) | inactive | inactive | inactive
CN1CCN(CCCN2c3ccccc3Sc3ccc(C(F)(F)F)cc32)CC1 | 50.1 µM (active) | 28.2 µM (active) | 
COc1ccc2nc(S(=O)Cc3ncc(C)c(OC)c3C)[nH]c2c1 (stereo not given) | inactive |  | 
C#Cc1cccc(Nc2ncnc3cc(OCCOC)c(OCCOC)cc23)c1 | inactive |  | 
CNC[C@H](O)c1cccc(O)c1 | inactive | inactive | inactive
Cc1ccc(N(CC2=NCCN2)c2cccc(O)c2)cc1 | inactive |  | 
NCCCC(N)(C(=O)O)C(F)F (stereo not given) | inactive | inactive | inactive

Compound | Potency [1] | Potency [2] | outcome [3]
CCCCNc1cc(C(=O)O)cc(S(N)(=O)=O)c1Oc1ccccc1 | inactive | inactive | inactive
CC(C[N+](C)(C)C)OC(N)=O (stereo not given) | inactive | inactive | inactive
Cc1[nH]c(=O)c(C#N)cc1-c1ccc2nccn2c1 | inactive |  | 
Oc1ccc(C2CNCCc3c2cc(O)c(O)c3Cl)cc1 (stereo not given) | inactive | inactive | inactive
CCc1ccc(CCOc2ccc(CC3SC(=O)NC3=O)cc2)nc1 (stereo not given) | inactive |  | 
CCN(CC)CCCC(C)Nc1ccnc2cc(Cl)ccc12 (stereo not given) | inactive |  | 
CCn1cc(C(=O)O)c(=O)c2cc(F)c(N3CCNC(C)C3)c(F)c21 (stereo not given) | inactive | inactive | inactive
NCCc1ccc(O)c(O)c1 | inactive |  | 
c1ccc([C@H]2CN3CCSC3=N2)cc1 | inactive | inactive | inactive
Cc1oncc1C(=O)Nc1ccc(C(F)(F)F)cc1 | inactive | inactive | inactive
Nc1nc2c(ncn2COCCO)c(=O)[nH]1 | inactive | inactive | inactive
Nc1ccc(S(=O)(=O)Nc2ccnn2-c2ccccc2)cc1 | inactive | inactive | inactive
NNCCc1ccccc1 | inactive | inactive | inactive
OC(CN1CCC(Cc2ccc(F)cc2)CC1)c1ccc(Cl)cc1 (stereo not given) | inactive | inactive | inactive
OC(CCN1CCCCC1)(c1ccccc1)C1CC2C=CC1C2 (stereo not given) | inactive |  | 
